Test results: PubChem BioAssay AID2797 (The Scripps Research Institute Molecular Screening Center, 2010)
Hit rate of the full screen: of about 320,000 compounds, about 820 (0.26%) were called active. For the sample, actives were picked, then their nearest neighbours and some compounds at random. A number with no mark means an inactive call.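 Rule for the calls: active = activation above the mean activation of all tested compounds plus 3 SD, per screening run (cut at about 20% in these data); inactive = the rest.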

biological target: Vasopressin V1a receptor (Homo sapiens) (UniProt P37288); test: agonists of human V1a receptor, primary screen, counter-screen for OXTR agonist project, fluorescence, CHO-V1R cells (AID 2797); conditions: Fluo-8 calcium fluorescence, agonist mode, at 3 µM, active compounds read high, 0% DMSO, 100% 3 nM vasopressin;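 note: signal is peak over basal fluorescence ratio across a 100 second FLIPR read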
Sequence (P37288 whole entry, looked up): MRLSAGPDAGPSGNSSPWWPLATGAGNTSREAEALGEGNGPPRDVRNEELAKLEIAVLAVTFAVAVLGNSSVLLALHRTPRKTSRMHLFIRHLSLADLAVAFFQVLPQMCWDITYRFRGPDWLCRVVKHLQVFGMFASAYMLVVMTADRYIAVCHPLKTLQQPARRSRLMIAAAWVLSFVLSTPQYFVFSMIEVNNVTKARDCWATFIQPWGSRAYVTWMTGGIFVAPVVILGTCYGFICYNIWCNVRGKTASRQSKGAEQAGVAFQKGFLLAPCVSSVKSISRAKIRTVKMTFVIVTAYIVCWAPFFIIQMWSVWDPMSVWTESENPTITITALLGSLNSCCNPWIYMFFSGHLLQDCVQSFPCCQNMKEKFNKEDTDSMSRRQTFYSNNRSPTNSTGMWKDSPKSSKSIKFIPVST

Row | Compound | activation
1 | COC(=O)Cc1ccc(NC(=S)NCc2ccc(Cl)cc2)cc1 | 10%
2 | Cc1cc2c(=O)n(CC(=O)NCC(=O)Nc3ccc(C(C)C)cc3)cnc2s1 | 0.52%
3 | COc1cc(OC)c(-n2cc(-c3ccc(Cl)cc3)[nH]c2=O)cc1Cl | 38.5% (active)
4 | COc1cc(/C=C2/SC(=S)N(Cc3ccccc3)C2=O)cc(OC)c1O | 15.3%
5 | CC1CN(C(=O)c2ccccc2NS(=O)(=O)c2cccc([N+](=O)[O-])c2)CC(C)O1 (stereo not given) | 1.41%
6 | Cc1nn(C)cc1N1C(=O)c2cccc3c(N)ccc(c23)C1=O | 66.8% (active)
7 | CC(=O)Nc1ccccc1Sc1ccc2c3c(cccc13)C(=O)N(c1ccc(C)cc1)C2=O | 0.04%
8 | CCN(CC)c1ccc2cc(C(N)=O)/c(=N\NC(=O)c3ccncc3)oc2c1 | 27.3% (active)
9 | Cc1ccc(NC(=S)NC(=O)c2ccc(-c3ccccc3)cc2)cc1 | 0.62%
10 | Cn1nccc1NC(=O)CC(CC(=O)O)c1ccccc1 (stereo not given) | -0.62%
11 | COc1ccc(NC(=O)CN(Cc2ccccc2)S(C)(=O)=O)cc1OC | 0.58%
12 | C=CCOCCN(C)C1=NS(=O)(=O)c2ccccc21 | -0.21%
13 | CCC(C(=O)Nc1ccc2c(c1)OCCO2)c1ccccc1 (stereo not given) | 1.12%
14 | COc1ccc(C23NCCN2C(=O)c2ccccc23)cc1 (stereo not given) | -0.14%
15 | CCN1/C(=C\c2ccc3ccccc3[n+]2CC)Sc2cc(C)ccc21 | 20.7% (active)
16 | N#CCN(C(=O)COC(=O)C1CC2CCCC(C1)C2=O)c1ccccc1 (stereo not given) | -0.11%
17 | CCN(CC)C(=O)N(CC)Cc1ccccc1 | 0.23%
18 | CN(c1ccccc1)c1ccc(/C=c2\s/c(=C(/C#N)C(=O)C(C)(C)C)n(Cc3ccco3)c2=O)cc1 | 28% (active)
19 | COc1ccc(C(=O)C2CCCN(Cc3cccn3-c3ccccn3)C2)c(C)c1 (stereo not given) | 8%
20 | CN1/C(=C\C=C2\N=C(c3ccc(F)cc3)OC2=O)C(C)(C)c2ccccc21 | 2.99%
21 | Cc1nc2scc(-c3cccs3)c2c(=O)n1N | -0.59%
22 | COc1ccccc1NC(=O)Nc1nc(CC(=O)Nc2ccccc2F)cs1 | -0.76%
23 | Fc1ccc(COc2ccc(-c3nnco3)cc2)cc1 | 0.56%
24 | COc1ccc(C2C=C(c3ccc(Br)cc3)Nc3nc(NS(C)(=O)=O)nn32)cc1 (stereo not given) | 23.5% (active)
25 | CCOC(=O)Cc1c(C)nc2c(C#N)c(C)nn2c1C | -0.1%
